# According to PubChem BioAssay (NCI):
# The panel holds about 83,000 compounds, 20% with a hit somewhere; the sample as a whole holds those more often.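 48-hour exposure, single concentration, 96-well plates; percent growth endpoint where 0 means no net growth. Active: below 10.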 Values without a mark were called inactive. Activity calls are given as the source filed them.
# Test system: IGROV1 ovarian
# Experiment: NCI-60 one-dose screen, 48 h (100 = growth as untreated, 0 = no growth, -100 = all killed)
# Settings: 10 µM unless noted
row,SMILES,growth
1,C#CCOc1ccc(/C=N/Nc2nc(-c3cc4cc(OC)ccc4oc3=O)cs2)cc1OC,81%
2,COc1cc(-c2nc3cc(Cl)c(Cl)cc3[nH]2)ccc1OCc1nnc(-c2cccs2)o1,59.4%
3,COc1ccc(N2N=C(c3ccc4c(c3)OCO4)CC2c2cccc(NC(=O)CCCNS(=O)(=O)c3ccc(F)cc3)c2)cc1 (stereo not drawn),90.7%
4,C=C1CC[C@@H]2[C@]3(C)COC(c4ccccc4)O[C@@H]3CC[C@@]2(C)[C@@H]1C/C=C1/C(=O)OCC1OC(C)=O (stereo partly drawn),-51.3% (active)
5,Cc1sc2c(c1C)C(c1ccc(Cl)cc1)=N[C@@H](CC(=O)NCCCCCNC(=O)COc1ccc(C3CCC(=O)NC3=O)cc1)c1nnc(C)n1-2 (stereo partly drawn),21.8%

# Test system: OVCAR-3 ovarian
# Experiment: as above
# Settings: 10 µM unless noted
row,SMILES,growth
1,COc1c(F)ccc(C(=O)Nc2ccc3nc(NC(=O)C4CCCN(S(=O)(=O)c5ccc(Br)s5)C4)sc3c2)c1F (stereo not drawn),85.8%
2,Cc1ccc(-c2nc(Nc3ccccc3S(N)(=O)=O)c3ccccc3n2)cc1,97.1%
3,Clc1cccc(Cl)c1/C=C/c1cc(/C=C/c2ccc(Br)cc2)c2ccccc2n1,111%
4,COc1ccc(/C=C/c2n(Cc3ccc4ccccc4c3)c3ccccc3[n+]2Cc2ccc3ccccc3c2)cc1,-82.8% (active)
5,C#CCOc1cc(N(CC)CC)ccc1C(C(=O)NC(C)(C)C)N(C(=O)C1CCc2cc(F)ccc2O1)c1ccc(Br)cc1 (stereo not drawn),107%
6,CSc1ccc(C(=O)Nc2ccc3nnn(/C(C#N)=C/c4ccccn4)c3c2)cc1,-30.8% (active)
7,COC(=O)/C=C/c1cccc2c1C(=O)NC(C)(c1cc3ccccc3oc1=O)N2 (stereo not drawn),74.1%
8,O=C(COc1ccc2c(c1)CCCC(=O)N2)NCc1ccccc1,85.4%
9,COc1ccc(Cc2nn(CC(=O)N/N=C/c3ccc(F)cc3)c(=O)c3c(C)noc23)cc1,47%
10,CCCSc1nc(NCCc2c[nH]c3ccccc23)c(C#N)c(-c2ccc(F)cc2)n1,84.9%
11,O=C(O)Cn1c(O)c(/C=C2/C=c3cc4c(cc3=NC2=O)OCCO4)sc1=S,110%
12,COc1ccc(C(=O)/C=C/c2ccc(OCc3ccc(F)cc3)c(OC)c2)cc1OC,18.2%
13,Cn1cc(-c2cc(N)n3nc(-c4c[nH]c5ccccc45)cc3n2)c2cc(Br)cnc21,-66% (active)
14,CC(=O)/C=C/c1cccc2c1C(=O)NC(C)(c1cc3cc(Br)ccc3oc1=O)N2 (stereo not drawn),28.1%
15,CCN(CC)c1ccc(/C=N/Nc2nc(-c3ccc(Br)cc3)cs2)c(O)c1,61.3%
16,CC1(C)CC[C@]2(C(=O)O)CC[C@]3(C)C(=CCC4[C@@]5(C)C[C@@H](O)[C@@H]6OC(c7ccco7)OC[C@@]6(C)C5CC[C@]43C)C2C1 (stereo partly drawn),20.5%
17,C/C(=N\N=C\c1cc([N+](=O)[O-])ccc1Cl)c1ccc2c(c1)Nc1ccccc1S2,-4% (active)
18,CN(C)c1nc(NCCNS(=O)(=O)c2ccc(C3=Nc4c(N)nc(N)nc4NC(c4ccc(C(F)(F)F)cc4)C3)cc2)nc(Nc2ccc(F)cc2)n1 (stereo not drawn),23%
19,Cn1cc(-c2cc(N)n3nc(-c4cn(C)c5ccc(Cl)cc45)cc3n2)c2ccccc21,122%

row,SMILES,growth
1,O=C(/C=C/c1ccc(-c2ccccc2)cc1)c1nc2ccccc2n1Cc1ccc(Br)cc1,45%
2,COc1cc2c(c(OC)c1OC)C(=O)CC(c1cccc(NC(=O)c3cc(NC(=O)[C@H](CO)NC(=O)OC(C)(C)C)ccc3Cl)c1)O2 (stereo partly drawn),27.4%
3,CC(=O)c1cccc(NC(=O)CCC(=O)NS(=O)(=O)c2ccc(C)cc2)c1,128%
4,C#CCOc1ccc(/C=N/Nc2nc(-c3ccc(F)cc3)cs2)cc1OC,71.2%
5,CC1(C)CC[C@]2(C(=O)O)CC[C@]3(C)C(=CCC4[C@@]5(C)C[C@@H](O)[C@@H]6OC(c7ccccc7Br)OC[C@@]6(C)C5CC[C@]43C)C2C1 (stereo partly drawn),9.3% (active)
6,COc1cc2oc(-c3cccc(C(=O)Nc4ccc(Cl)cc4)c3)cc(=O)c2c(OCCNC(=O)[C@H](CCC(=O)OC(C)(C)C)NC(=O)OC(C)(C)C)c1OC,110%
7,O=C(O)c1ccc(-c2ccc(/C=N/NC(=O)c3[nH]c4ccc(Br)cc4c3-c3ccccc3)o2)cc1,1.4% (active)
8,CCCCc1c(Nn2cnnn2)no[n+]1[O-],51.4%
9,CC1=C(C(=O)OCc2ccccc2)C(c2c(O)cc(O)cc2O)n2c(nc3ccccc32)N1 (stereo not drawn),33.6%
10,O=C(/C=C/c1cccc(OCc2ccccc2)c1)c1nc2ccccc2[nH]1,38.3%
11,CC(=O)OCC1OC(OC2C(COC(C)=O)OC(n3cc(COc4ccc5ccc(=O)oc5c4)nn3)C(OC(C)=O)C2OC(C)=O)C(OC(C)=O)C(OC(C)=O)C1OC(C)=O (stereo not drawn),113%
12,COc1ccc2oc3c4[nH]c5ccccc5c4c4c(c3c2c1)C(=O)N(C(=O)OC(C)(C)C)C4=O,-33.7% (active)
13,O=C(c1ccccc1)c1ccc2nc(-c3ccc(F)cc3)[nH]c2c1,32.6%
14,CC1(C)CC[C@]2(C(=O)Nc3ccc(Br)cc3)CC[C@]3(C)C(=CCC4[C@@]5(C)C[C@@H](O)[C@H](O)[C@@](C)(CO)C5CC[C@]43C)C2C1 (stereo partly drawn),-4.06% (active)
15,C#CCOc1ccc(/C=N/Nc2nc(-c3cc4cc(OC)ccc4oc3=O)cs2)cc1OC,63.5%
16,COc1cc(-c2nc3cc(Cl)c(Cl)cc3[nH]2)ccc1OCc1nnc(-c2cccs2)o1,91.2%
17,COc1ccc(N2N=C(c3ccc4c(c3)OCO4)CC2c2cccc(NC(=O)CCCNS(=O)(=O)c3ccc(F)cc3)c2)cc1 (stereo not drawn),81.3%
18,C=C1CC[C@@H]2[C@]3(C)COC(c4ccccc4)O[C@@H]3CC[C@@]2(C)[C@@H]1C/C=C1/C(=O)OCC1OC(C)=O (stereo partly drawn),-88.2% (active)
19,Cc1sc2c(c1C)C(c1ccc(Cl)cc1)=N[C@@H](CC(=O)NCCCCCNC(=O)COc1ccc(C3CCC(=O)NC3=O)cc1)c1nnc(C)n1-2 (stereo partly drawn),44.7%
